Assay results published in PubChem BioAssay.

Assay: binders of probe aFSTL3 on microarray, primary screen, stem cell growth factor project, biochemical, small-molecule microarray, fluorescence 635/667 (AID 1064);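 further: measures binding of the biotinylated anti-FSTL3 antibody to printed compounds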
Conditions: higher = more signal
Work on `COC(=O)[C@@]1(Cc2ccc(OC)cc2)[C@H]2c3cc(C(=O)N(C)C)n(Cc4cc(C)n(C)n4)c3C[C@H]2CN1C(=O)c1ccccc1` yielded a composite z-score of 0.223.
In the case of `O=C(NCc1ccccc1)[C@]1(Cc2ccccc2)N=C(c2ccc(OCCCO)cc2)O[C@@H]1c1ccccc1`, the composite z-score is reported as 0.78.
Compound `[N-]=[N+]=NCc1ccccc1[C@H]1OC(c2ccc(OCCCO)cc2)=N[C@@]1(Cc1ccccc1N=[N+]=[N-])C(=O)N1CCCCC1` has a composite z-score of 0.398.
For `COCCOC(=O)N1C(=O)[C@@]2(c3ccccc31)[C@H](c1ccc(OCCO)cc1)N1[C@H](c3ccccc3)[C@H](c3ccccc3)OC(=O)[C@H]1[C@@H]2C(=O)NC[C@H](O)c1ccccc1`, the composite z-score was -0.115.
Work on `COc1ccc(C(=O)Nc2ccc3c(c2)[C@]2(O[C@@H](CCO)[C@H]([Si](C)(C)c4ccc(OC)cc4)[C@H]2C)C(=O)N3Cc2ccccc2)cc1` yielded a composite z-score of 0.0295.
`CN(C)C(=O)[C@]1(Cc2ccccc2N=[N+]=[N-])N=C(c2ccc(OCCCO)cc2)O[C@@H]1c1ccccc1CN=[N+]=[N-]` gave a composite z-score of -0.144.
Compound `COCCOC(=O)N1C(=O)[C@@]2(c3cc(C#Cc4ccc(OC)cc4)ccc31)[C@H](C(=O)N1CCc3cc(OC)c(OC)cc3C1)[C@H]1C(=O)O[C@H](c3ccccc3)[C@H](c3ccccc3)N1[C@@H]2c1ccc(O)cc1` has a composite z-score of -0.285.
For `COc1ccc(C#Cc2ccc3c(c2)[C@]2(C(=O)N3)[C@H](C(N)=O)[C@H]3C(=O)O[C@H](c4ccccc4)[C@H](c4ccccc4)N3[C@@H]2c2ccc(O)cc2)cc1`, the composite z-score was -0.302.
`COc1ccc([Si](C)(C)[C@@H]2[C@@H](CCO)O[C@]3(C(=O)N(Cc4ccccc4)c4ccc(N5C(=O)COc6ccccc65)cc43)[C@H]2C)cc1` gave a composite z-score of -0.169.
Compound `CC(C)(C)OC(=O)CC[C@@]1(C(=O)N2CCCCC2)N=C(c2ccc(OCCCO)cc2)O[C@@H]1c1ccccc1CN=[N+]=[N-]` has a composite z-score of 0.165.
Work on `CC(C)C(CO)N1C(=O)[C@@H]2[C@H]3C(=O)OCC=C[C@H]3OC23C=CCN(CCN2CCOCC2)C(=O)[C@@H]13` (stereo not given in full) yielded a composite z-score of -0.565.
With `CN1C(=O)C2C=CC(C(O)c3cccc4ccccc34)N(NC(=O)OC(C)(C)C)C2C1=O` (stereo not given) the composite z-score was 1.07.
In the case of `COCCOC(=O)N1C(=O)[C@@]2(c3cc(C#Cc4ccc(OC)cc4)ccc31)[C@H](C(=O)N1CCc3cc(OC)c(OC)cc3C1)[C@H]1C(=O)O[C@H](c3ccccc3)[C@H](c3ccccc3)N1[C@@H]2c1ccc(OCCO)cc1`, the composite z-score is reported as -0.172.
With `CCOC(=O)C1=CC[C@@H](c2ccccc2)N(S(=O)(=O)c2ccc(C)cc2)[C@H]1C=C(C)C` the composite z-score was -0.259.
Work on `C[N+](C)(C)CCCC[C@@H]1NC(=O)[C@H]2C[C@@H](C(=O)NCCCCCCN)[C@@H](c3cccc(OCCO)c3)N2C1=O` yielded a composite z-score of 1.71.
Compound `COC(=O)C(CC#Cc1ccc2c(c1)[C@]1(C(=O)N2)[C@H](c2ccc(O)cc2)N2[C@H](c3ccccc3)[C@H](c3ccccc3)OC(=O)[C@H]2[C@@H]1C(N)=O)C(=O)OC` has a composite z-score of 0.659.
Compound `CCOc1cc(C(O)C2C=CC3C(=O)NC(=O)C3N2Nc2ccccn2)ccc1O` (stereo not given) has a composite z-score of -0.373.
Compound `C[N+](C)(C)CCCCCCNC(=O)[C@@H]1C[C@@H]2C(=O)NCC(=O)N2[C@@H]1c1cccc(OCCO)c1` has a composite z-score of -0.419.
Compound `O=C1c2ccccc2C(=O)C2CC([C@H]3Oc4ccccc4S(=O)(=O)N4CCC[C@@H]34)=CCC12` (stereo not given in full) has a composite z-score of -0.253.
In the case of `CCCc1cc2c(n1Cc1ccc(OC)cc1)C(C)C1CN(C(=O)c3ccccc3)C(C)(C(=O)OC)C21` (stereo not given), the composite z-score is reported as 1.24.
`CC(=O)NCCCC[C@@H]1NC(=O)[C@@H]2C[C@H](C(=O)NCCCC[N+](C)(C)C)[C@H](c3cccc(OCCO)c3)N2C1=O` showed a composite z-score of -0.239.
With `[N-]=[N+]=Nc1ccccc1[C@@H]1OC(c2ccc(OCCCO)cc2)=N[C@]1(CCS(=O)(=O)c1ccccc1)C(=O)NCc1ccccc1` the composite z-score was 0.207.
In the case of `CN(C)CCCC[C@@H]1NC(=O)[C@H]2C[C@@H](C(=O)NCCCCCCNC(=O)CS)[C@@H](c3ccc(O)cc3)N2C1=O`, the composite z-score is reported as 0.0462.
For `COC(=O)[C@@]1(Cc2ccc(OC)cc2)[C@H]2c3cc(C(=O)N4CCCC4)n(Cc4ccc(C)o4)c3C[C@H]2CN1C(=O)c1ccccc1`, the composite z-score was 0.833.
`O=C1N(Cc2ccccc2)c2ccccc2[C@H]2OC(c3ccc(OCCCO)cc3)=N[C@@]12CCS(=O)(=O)c1ccccc1` showed a composite z-score of 0.149.
With `COCCCNC(=O)[C@]1(Cc2ccccc2)N=C(c2ccc(OCCCO)cc2)O[C@@H]1c1ccccc1N=[N+]=[N-]` the composite z-score was 0.29.
`CCCCC(=C=CC[C@H](O)c1cccc(OCCO)c1)C[C@H](O)COCc1ccccc1` gave a composite z-score of -0.0829.
For `COC(=O)c1ccc(OC)c(/C=C\CC(CCc2ccccc2)OC(=O)c2ccncc2)c1` (stereo not given), the composite z-score was 0.233.
With `COc1ccc([Si](C)(C)[C@H]2[C@H](CC(=O)N3CCC[C@H]3CO)O[C@@]3(C(=O)N(Cc4ccc(N5C(=O)c6cccc7cccc5c67)cc4)c4ccccc43)[C@@H]2C)cc1` the composite z-score was -0.276.
In the case of `COc1cc(NN2C(C(O)c3ccc(I)cc3)C=CC3C(=O)N(C)C(=O)C32)cc(OC)c1OC` (stereo not given), the composite z-score is reported as 0.495.
In the case of `C=CCC(OC(C)=O)[C@@H]1[C@@H](N(Cc2ccc(-c3ccccc3)cc2)C(=O)c2cccc3ccccc23)c2cc(OCCCO)ccc2N1C(=O)c1ccc2ccccc2n1` (stereo not given in full), the composite z-score is reported as -0.0204.
In the case of `C=CCC(OC(C)=O)[C@@H]1[C@@H](N(Cc2cccc3ccccc23)C(=O)Cc2ccc(F)cc2)c2cc(OCCCO)ccc2N1C(=O)Cc1ccc(OC)cc1` (stereo not given in full), the composite z-score is reported as -0.449.
Compound `O=C1O[C@H](c2ccccc2)[C@H](c2ccccc2)N2[C@H]1[C@@H](C(=O)N1CCN(c3ncccn3)CC1)[C@]1(C(=O)Nc3ccc(C#CCCO)cc31)[C@H]2c1ccccc1OCCO` has a composite z-score of -0.301.
With `COC(=O)[C@@]1(Cc2ccccc2)[C@H]2c3cc(C(=O)N4CCCC4)n(CCO)c3C[C@H]2CN1C(=O)c1ccccc1` the composite z-score was 1.35.
`COCCCNC(=O)[C@@]1(Cc2ccccc2I)c2ccccc2C(=O)N(Cc2ccccc2Cl)[C@H]1c1ccc(CO)cc1` gave a composite z-score of -0.196.
